Source: PubChem (National Center for Advancing Translational Sciences (NCATS))
Pol kappa inh-1 = inhibitors of human DNA polymerase kappa; Q9UBT6; purified Pol kappa, fluorescent DNA synthesis assay, 10 min; Potency, µM (titrated, usually from 107 µM), hits mostly inhibitors; 400,000 compounds, 0.53% hits; AID 588579
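10 nM Pol kappa preincubated 15 min at room temperature with compounds, then reaction started with substrate at 50 nM final. Fluorescence read kinetically at 0 and 10 min; buffer-only wells served as negative control.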
Pol beta inh = blocks human DNA polymerase beta activity | Pol beta primer extension/strand displacement, fluorescence kinetic | Potency, µM (doses to about 114 µM), hits mostly inhibitors | 340,000 compounds, 1.3% hits
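Pol beta (10 nM) and compounds were preincubated 15 min at room temperature, then 50 nM substrate (final) started primer extension/strand displacement. Reads were taken at 0 and 10 min; concentration-response data were fitted to a four-parameter Hill equation.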
Pol eta inh-1 = inhibitors of human DNA polymerase eta | Potency, µM (series often up to 114 µM), hits mostly inhibitors | recombinant Pol eta, fluorescent DNA replication assay | 390,000 compounds, 1.2% hits
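Pol eta (10 nM) was preincubated with compounds for 15 min at room temperature, after which fluorescent replication substrate (50 nM final) was added to start the reaction. Fluorescence was read kinetically at 0 and 10 min.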
L3MBTL1 inh = L3MBTL1 (human) inhibition | 230,000 compounds, 0.66% hits | Potency, µM (top dose mostly 57.1 µM), hits mostly inhibitors | AID 485360 | Q9Y468 | AlphaScreen L3MBTL1–H3K9me1 peptide binding; further: nearly all actives have a fitted effect of over 60% in size
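AlphaScreen proximity signal between nickel-chelate acceptor and streptavidin donor beads (final 10 ug/mL) reports binding of 50 nM L3MBTL1 to 75 nM biotin-H3 K9me1 peptide; complex incubated with compounds 30 min at room temperature; cefsulodin titration as control.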
Pol iota inh = DNA polymerase iota (human) inhibition | Q9UNA4 | Pol iota fluorescent replication assay, 10 min | Potency, µM (top dose mostly 115 µM), hits mostly inhibitors | 390,000 compounds, 1% hits | AID 588590
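Fluorescent replication assay read twice, at 0 min and 10 min after adding 50 nM (final) substrate. Enzyme (10 nM) and compounds were first incubated 15 min at room temperature; enzyme-free buffer wells were negative controls.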
PGK validate = blocks T. brucei phosphoglycerate kinase; shares compounds with Pol kappa inh-1; TbPGK coupled GAPDH assay, Kinase-Glo luminescence; 500 compounds, 79% hits; Potency, µM (top dose mostly 57.5 µM), hits mostly inhibitors; further: nearly all actives have a fitted effect of over 65% in size
Target sequence (P07378 whole entry, looked up): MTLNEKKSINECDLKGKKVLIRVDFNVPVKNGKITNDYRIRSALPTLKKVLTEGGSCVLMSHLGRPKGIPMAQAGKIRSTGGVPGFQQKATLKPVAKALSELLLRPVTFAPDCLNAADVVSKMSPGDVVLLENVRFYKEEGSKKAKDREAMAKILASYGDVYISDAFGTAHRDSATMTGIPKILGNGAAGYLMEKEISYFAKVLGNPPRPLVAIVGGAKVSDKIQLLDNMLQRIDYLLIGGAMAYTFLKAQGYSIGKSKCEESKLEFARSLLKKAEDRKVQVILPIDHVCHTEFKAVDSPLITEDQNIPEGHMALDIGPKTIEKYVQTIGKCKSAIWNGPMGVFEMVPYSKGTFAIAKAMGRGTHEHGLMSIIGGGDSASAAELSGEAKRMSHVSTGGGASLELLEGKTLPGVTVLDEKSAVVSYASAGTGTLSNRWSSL
POLI cherry-pick = Confirm cherry-picked inhibitors of human polymerase iota. 1,500 compounds, 77% hits. Potency, µM, actives largely listed as inhibitors. shares compounds with Pol kappa inh-1. Pol iota primer extension, TAMRA/BHQ fluorescence
GALK confirm = confirmation of human galactokinase (GALK) inhibitors; shares compounds with Pol eta inh-1; purified GALK, Kinase-Glo ATP depletion luminescence; Potency, µM (titrated, usually from 115 µM), usual class: inhibitors; 150 compounds, 70% hits
GALK redox cs = generates H2O2 by redox cycling, flagging GALK artifacts; shares compounds with Pol eta inh-1; Phenol red-HRP H2O2 redox cycling, absorbance 600 nm; Potency, µM (doses to about 115 µM), actives largely listed as inhibitors; 150 compounds, 40% hits; AID 2035
HEK293 viability = counter-screen for GALK inhibitors: HEK293 cell cytotoxicity; 170 compounds, 10% hits; HEK-293 viability, ATP luminescence (CellTiter-Glo), 24/48 h; Potency, µM (series often up to 46.1 µM), actives largely listed as inhibitors; shares compounds with Pol eta inh-1
Pol kappa inh-2 = Pol kappa (human) inhibition, cherry-pick confirmation; 920 compounds, 76% hits; AID 720501; shares compounds with Pol eta inh-1; purified Pol-kappa, fluorescent strand-displacement substrate; Potency, µM, actives largely listed as inhibitors
Pol eta inh-2 = Pol eta (human) inhibition, cherry-pick confirmation. shares compounds with Pol eta inh-1. Pol eta primer extension, TAMRA/BHQ fluorescence, 10 min. Potency, µM, most hits filed as inhibitors. 2,600 compounds, 64% hits
Of the large screens only hits and unclear results are named; the others gave an inactive call (follow-up assays come after a bar, where shown); ! = not confirmed by another sample. Only some compounds are listed: those with a hit (about 2.4% of all), similar ones and a draw of the others. The call rests on the fitted dose curve; in most records, active means well fitted curve in the direction sought with a large enough effect; inconclusive means small, poorly fitted or top-dose-only effect, or another doubt; inactive means no such curve, though single readings can be large; an effect the other way counts as inactive or inconclusive.

O=C1/C(=C/c2ccco2)SC(=S)N1c1cccnc1	Pol kappa inh-1 8.91µM, Pol beta inh 1.58µM, Pol eta inh-1 2.82µM, L3MBTL1 inh 3.16µM, Pol iota inh inconclusive | PGK validate 3.26µM | POLI cherry-pick 3.77 | Pol kappa inh-2 4.74 | Pol eta inh-2 5.36
O=C(O)c1ccc(N2C(=O)c3cccc4c(C(=O)O)ccc(c34)C2=O)cc1	Pol kappa inh-1 20µM, Pol beta inh 6.31µM, Pol eta inh-1 3.55µM, L3MBTL1 inh 3.55µM, Pol iota inh 8.91µM | PGK validate 16.3µM | POLI cherry-pick 15 | Pol eta inh-2 3.38
C=C(Br)COC(c1ccco1)[C@H](Cc1ccccc1)NC(=O)OC(C)(C)C (some centres not stated)	none (no result: Pol beta inh, Pol eta inh-1, L3MBTL1 inh)
COc1cc2c(C#N)c(N3CCCC3)nc(N)c2c(N)n1	Pol kappa inh-1 inconclusive, Pol beta inh inconclusive, Pol eta inh-1 22.4µM, L3MBTL1 inh inconclusive, Pol iota inh 8.91µM! | POLI cherry-pick 37.7 | Pol eta inh-2 23.9
Cc1ccc(-c2nc3c(c(SCC(=O)Nc4cccc(C(=O)O)c4)n2)Cc2cccc(C)c2O3)cc1	Pol kappa inh-1 inconclusive, Pol beta inh 1.78µM, L3MBTL1 inh 5.62µM, Pol iota inh inconclusive (no result: Pol eta inh-1) | POLI cherry-pick 8.44 | Pol kappa inh-2 3.77 | Pol eta inh-2 84.9
Nc1ccc2c(c1)C(=O)C(=O)c1ccccc1-2	Pol beta inh 5µM, Pol eta inh-1 0.79µM, Pol iota inh 1µM (no result: L3MBTL1 inh) | PGK validate 1.6µM | POLI cherry-pick 6.7 | GALK confirm 2.4µM | GALK redox cs 1.3µM | HEK293 viability 7.9µM | Pol eta inh-2 4.8
CC[C@H](C)[C@H](NC(=O)[C@H](CC(C)C)NC(=O)[C@H](CO)NC(=O)[C@H](CCC(=O)O)NC(=O)[C@H](CC(C)C)NC(=O)[C@H](Cc1ccc(O)cc1)NC(=O)[C@H](CCCCN)NC(=O)[C@H](CCCCN)NC(=O)[C@H](C)NC(=O)[C@H](CO)NC(=O)[C@H](CC(C)C)NC(=O)[C@H](CCC(N)=O)NC(=O)CNC(=O)[C@H](CC(C)C)NC(=O)[C@H](CC(C)C)NC(=O)[C@H](CCCNC(=N)N)NC(=O)[C@H](CO)NC(=O)[C@H](Cc1ccccc1)NC(=O)[C@H](CC(=O)O)NC(=O)[C@H](CO)NC(=O)[C@@H](NC(=O)[C@H](Cc1ccccc1)NC(=O)[C@@H](NC(=O)CNC(=O)[C@H](CC(=O)O)NC(=O)[C@H](C)NC(=O)[C@@H](N)Cc1cnc[nH]1)C(C)C)[C@@H](C)O)C(N)=O	none (no result: Pol beta inh, Pol eta inh-1, L3MBTL1 inh, Pol iota inh)
Nn1c(SCC(=O)Nc2cccc(C(F)(F)F)c2)nncc1=O	none (no result: L3MBTL1 inh)
CCOc1ccc2nc(Cl)c(C3CC(c4ccc(OC)cc4)=NN3S(C)(=O)=O)cc2c1 (configuration not stated)	Pol kappa inh-1 inconclusive, Pol eta inh-1 inconclusive, Pol iota inh inconclusive (no result: L3MBTL1 inh) | POLI cherry-pick inconclusive | Pol kappa inh-2 75.2 | Pol eta inh-2 75.7
O=C(NCCCc1nc2ccccc2n1CCCOc1ccccc1)C1CCCCC1	none (no result: Pol beta inh, Pol eta inh-1, L3MBTL1 inh)
O=C(O)CSc1cc(C(=O)c2ccccc2O)cn2c(=O)c3c(-c4ccccc4)csc3nc12	Pol kappa inh-1 inconclusive, Pol beta inh 44.7µM, Pol eta inh-1 14.1µM, Pol iota inh inconclusive | POLI cherry-pick 21.2 | Pol eta inh-2 26.9
CC(C)CCC(CCN1CCOCC1)c1ccc2c(c1)OCO2 (configuration not stated)	none
Nc1ccc2c(c1)C(=O)c1ccccc1-2	none (no result: Pol beta inh, L3MBTL1 inh)
COc1cccc(NC(=O)/C(C#N)=C\c2cn(Cc3ccc(C)cc3)c3ccccc23)c1	none (no result: L3MBTL1 inh)
COc1ccc(-c2nnc(SCC(=O)Nc3c(C)cccc3C)nc2-c2ccc(OC)cc2)cc1	none (no result: L3MBTL1 inh)
